Bioassay records deposited in PubChem BioAssay by National Center for Advancing Translational Sciences (NCATS).
The list is not random: actives were taken first. Their share in the collection is about 1.5%.
FEN1 inh: qHTS Assay for the Inhibitors of Human Flap endonuclease 1 (FEN1) | Recombinant FEN1 flap cleavage, fluorescence, 15 min | Potency, µM (titrated, usually from 114 µM), usual class: inhibitors | AID 588795, 2011 | 390,000 compounds, 0.35% hits | P39748; further: nearly all actives have a fitted effect of over 65% in size
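Nuclease activity of 10 nM FEN1 was measured after 15 min of room-temperature exposure to titrated compounds, by adding 50 nM flap substrate and reading plates at 0 and 15 min.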
APE1 inh: qHTS Assay for Inhibitors of the Human Apurinic/apyrimidinic Endonuclease 1 (APE1) | recombinant APE1, TAMRA/BHQ-2 abasic DNA cleavage fluorescence | DNA repair nuclease/redox regulator APEX1 (Homo sapiens), P27695 | AID 2517, 2012 | 350,000 compounds, 0.35% hits | Potency, µM (doses to about 65.8 µM), usual class: inhibitors; further: nearly all actives have a fitted effect of over 55% in size
Target sequence (P27695 whole entry, looked up): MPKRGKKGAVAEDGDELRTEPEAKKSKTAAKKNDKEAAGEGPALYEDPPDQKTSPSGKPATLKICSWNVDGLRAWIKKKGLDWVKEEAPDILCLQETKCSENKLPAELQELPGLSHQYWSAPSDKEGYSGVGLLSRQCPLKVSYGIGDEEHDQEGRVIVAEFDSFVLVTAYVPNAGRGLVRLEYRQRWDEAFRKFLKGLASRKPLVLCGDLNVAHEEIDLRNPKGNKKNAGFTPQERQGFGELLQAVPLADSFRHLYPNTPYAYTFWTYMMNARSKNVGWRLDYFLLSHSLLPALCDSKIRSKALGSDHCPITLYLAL
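Incision of a quenched TAMRA/BHQ-2 THF abasic-site duplex (50 nM) by 0.75 nM APE1, after 15 min compound preincubation, measured as fluorescence increase over three 60 s reads. Values normalized to buffer, DMSO and NSC13755 control wells.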
KAT2A inh: qHTS Assay for Inhibitors of GCN5L2. Potency, µM (top dose mostly 58.9 µM), actives largely listed as inhibitors. 390,000 compounds, 0.21% hits. GCN5L2 HAT assay, ThioGlo1 CoA-SH fluorescence
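Enzyme at 20nM final was mixed with library compounds for 15 min at room temperature. Peptide H3(1-25) at 75uM, acetyl-CoA at 70uM and ThioGlo1 at 50uM were then added. Plates were read immediately and after 20 min (Ex340nm/Em540nm).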
BLM helicase inh: qHTS Assay for Inhibitors of Bloom's syndrome helicase (BLM) | RecQ-like DNA helicase BLM (Homo sapiens), P54132 | recombinant BLM DNA unwinding, fluorescence dequenching | Potency, µM (highest dose often 56.1 µM), usual class: inhibitors | 350,000 compounds, 0.2% hits | AID 2528, 2010; further: nearly all actives have a fitted effect of over 35% in size
PI5P4K alpha inh: qHTS for Inhibitors of phosphatidylinositol 5-phosphate 4-kinase (PI5P4K) | PI5P4Kalpha enzyme, ADP-Glo luminescence, 60 min; stronger effect = lower value | max response, % | 330,000 compounds, 1.2% hits | AID 652105, 2013; active means max response of -50% or lower; inconclusive means between -30% and -50%; inactive means -30% or higher; further: value at the top dose of about 77 µM
Target sequence (P48426 whole entry, looked up): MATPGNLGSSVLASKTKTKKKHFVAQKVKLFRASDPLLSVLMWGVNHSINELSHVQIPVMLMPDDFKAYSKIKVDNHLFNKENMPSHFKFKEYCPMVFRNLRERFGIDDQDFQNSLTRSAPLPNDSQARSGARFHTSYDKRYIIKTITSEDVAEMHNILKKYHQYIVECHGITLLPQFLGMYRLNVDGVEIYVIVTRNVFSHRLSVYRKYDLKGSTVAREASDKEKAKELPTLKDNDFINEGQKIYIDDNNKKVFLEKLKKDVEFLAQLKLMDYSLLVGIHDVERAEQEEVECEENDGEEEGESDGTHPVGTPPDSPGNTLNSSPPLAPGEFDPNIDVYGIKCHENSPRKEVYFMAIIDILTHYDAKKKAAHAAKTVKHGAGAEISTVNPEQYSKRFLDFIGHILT
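qHTS, 1536-well: enzyme/substrate mix, compound by pin tool, 5 microM ATP final; RT 60 min; ADP-Glo reagents 1 (45 min) then 2 (30 min); luminescence.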
RECQ1 inh: qHTS Assay for Inhibitors of RecQ-Like Dna Helicase 1 (RECQ1) | AID 2549, 2010 | RECQ1 DNA unwinding, red fluorescence kinetic read | 240,000 compounds, 0.54% hits | ATP-dependent DNA helicase Q1 (Homo sapiens), P46063 | Potency, µM (titrated, usually from 57.3 µM), actives largely listed as inhibitors; further: nearly all actives have a fitted effect of over 30% in size
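50 nM RECQ1T1 preincubated 15 min with compound in Tris pH 8.0 buffer with MgCl2, DTT, Tween-20 and 2.5 ug/ml poly(dI-dC); started with 200 nM TAMRA/BHQ-2 forked duplex and 2 mM ATP. Unwinding read as fluorescence (525/598 nm), two reads 2 h apart.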
Numbers stand for hits; 0 = inactive; ? = inconclusive; - = not tested or not shown; ! = not confirmed by another sample; [ ] = another dose, or the depositor's remark. Unless noted, the call rests on the fitted dose curve; in most records, active means well fitted curve in the direction sought with a large enough effect; inconclusive means small, poorly fitted or top-dose-only effect, or another doubt; inactive means no such curve, though single readings can be large; an effect the other way counts as inactive or inconclusive.

SMILES	FEN1 inh	APE1 inh	KAT2A inh	BLM helicase inh	PI5P4K alpha inh	RECQ1 inh
CC(=O)Nc1ccc2sn(-c3ccccc3)c(=O)c2c1	-	-	-	-	-82.1	-
O=C(NCc1n[nH]c(=S)n1-c1cccc(C(F)(F)F)c1)c1ccc(S(=O)(=O)N2CCCCC2)cc1	0	0	0	0	0	-
CSc1cc(-c2ccc(Cl)cc2)[nH]c(=O)c1C#N	0	0	0	0	0	0
CC(=O)c1ccc(N2C(=O)C3C(C2=O)C(C(=O)c2ccc(Cl)cc2)N2CCCC32)cc1 (stereo not drawn)	0	0	0	0	-54	?
CC(=O)Oc1ccc2c(c1)Oc1cc(OC(C)=O)ccc1C21OC(=O)c2ccccc21	0	0	0	0	0	0
Oc1cc2c(cc1C(c1ccc(Br)cc1)N1CCCC1)OCO2 (stereo not drawn)	0	0	0	0	-102	0
COc1cccc2nccc(/C=C/c3ccc(N(C)C)cc3)c12	0	-	-	-	-	-
NCCNCCN	-	3.5µM	0	0	-	5.6µM
CCNc1ncc2nc(-c3cccs3)c(=O)n(CCC#N)c2n1	-	0	7.08µM	0	-	0
O=c1[nH]c(=O)c2[nH]c(=S)[nH]c2[nH]1	?	-	-	-	-86	-
COc1cc(/C=C2\SC(=Nc3ccc(O)cc3)NC2=O)cc(OC)c1O	?	0	0	0	?	0
COc1cc2c(NC3CCN(C)CC3)nc(N3CCCN(C)CC3)nc2cc1OCC1CCCCN1 (stereo not drawn)	20µM	-	-	-	-	-
COC(C[C@@H]1O[C@@H]1[C@H](O)[C@H](C)OCc1ccccc1)OC	0	0	0	0	-86	0
CC1=NN(C(N)=S)C(=O)C1N=Nc1c(Cl)cc([N+](=O)[O-])cc1Cl (stereo not drawn)	0	0	0	0	-57.0	-
O=c1c2cc(F)ccc2sn1-c1ccc(F)cc1	79.4µM	0	1.78µM	-	-90.0	-
COc1cc(NC(=O)c2ccnc(N)c2)cc(C(=O)Nc2cccc(C(F)(F)F)c2)c1	?	0	0	0	0	0
CC(=O)Nc1ccc(S(=O)(=O)NC(CC(=O)N(C)Cc2ccccc2)C(C)C)cc1 (stereo not drawn)	0	0	0	0	-53.2	0
O=C1C=CC(=O)c2c(O)c(CO)c(CO)c(O)c21	15.8µM	-	-	-	-89.3	-
CC1=NN(C(N)=S)C(=O)C1N=Nc1c(C)cc(C)cc1C (stereo not drawn)	0	0	0	0	0	0
CCCCCCCCCCCCCCCCCC(=O)OCC(C)O (stereo not drawn)	-	?	0	0	-	0
CC1CCN(c2c([N+](=O)[O-])c(=O)n(-c3ccccc3)c3ccccc23)CC1	0	0	1.41µM	0	0	0
CCc1ccc(S(=O)(=O)/N=C2\C=C(Nc3cccc(C(=O)O)c3)C(=O)c3ccccc32)cc1	0	0	0	25µM	0	-
Cc1ccc(S(=O)(=O)N2CCN(c3nc(-c4cncs4)nc4ccccc34)CC2)cc1	0	-	-	-	-	-
CCCNC[C@H](O)COc1ccccc1C(=O)CCc1ccccc1	-	0	0	0	-	0
CCCCCCC[n+]1ccc(C)c2ccccc21	0	-	-	-	-	-
SMILES	FEN1 inh	APE1 inh	KAT2A inh	BLM helicase inh	PI5P4K alpha inh	RECQ1 inh
COc1ccc(-n2c(SCC(=O)Nc3cc(C(=O)O)ccc3C)nc3ccccc3c2=O)cc1Cl	0	0	0	0	-63.9	0
CC(C)=CNNC(=O)c1ccc(O)cc1	0	-	-	-	-	-
CCOc1cc(/C=C(\C#N)C(N)=O)cc(CSc2ccccc2)c1O	-	0	0	0	-	0
CCCCNc1c2c3c(cccc3n(C)c1=O)C(=O)c1ccccc1-2	?	0	0	0	-	31.6µM
CCOc1ccc(NC(=O)CCS(=O)(=O)c2ccc3c(c2)n(C)c(=O)c(=O)n3C)cc1	0	-	0	0	-	-
CN1CCN(S(=O)(=O)c2ccc3c(c2)C(C)(C)C(=O)N3C)CC1	0	0	0	0	0	-
CCOc1ccccc1-c1nnc2n1N=C(c1cccc(OC)c1)CS2	-	0	-	0	-	0
C[C@H]1Cc2c(-c3ccccc3)nc3c(c2CO1)CN(S(=O)(=O)c1ccc2c(c1)OCCN2C)CC3	-	0[12.4 µM]	-	0[12.4 µM]	-	0[11.5 µM]
CC(C)(C)c1ccc(-c2nc(SCC(=O)Nc3ccc(Cl)cc3)[nH]c(=O)c2C#N)cc1	20µM	-	35µM	?	-	-
Nc1cc(C(=O)O)c(N)c2c1C(=O)c1ccccc1C2=O	35.5µM	?	0	0	-83.0	0
O=C(Nc1ccc(Cl)cc1Cl)c1ccc2c(c1)OCCO2	0	0	0	-	0	-
COc1ccc(C(=O)OCC(=O)N2CCc3ccccc3C2)cc1OC	0	0	0	-	0	-
Nc1cc([N+](=O)[O-])cc(N)c1N	0	-	-	-	-	-
CC12C=C(/C=C/C=C/c3ccccc3)C(C)(C1)C(/C=C/c1ccccc1)CC2=O (stereo not drawn)	-	?	-	0[12.4 µM]	-	0[11.5 µM]
N=C(CC(O)COc1ccccc1-c1ccccc1)N1CCCCC1 (stereo not drawn)	-	10µM!	0	0	-	0
COC(=O)N1C(C)=Cc2ccccc2C1CC(C)=O (stereo not drawn)	-	0	-	0	-	0[11.5 µM]
CCOc1cc(/C=C(\C#N)c2[nH]nc(N)c2C#N)ccc1O	?	0	0	0	-65	0
CCCCN1CC2([N+](=O)[O-])C=CC(=O)C([N+](=O)[O-])(C1)C2CC(=O)c1ccccc1 (stereo not drawn)	0	0	0	0	0	0
CCN(CCCCO)c1nc(C)nc2c1c(C)c(C)n2-c1c(C)cc(C)cc1C	-	0	0	0	-	0
O=C(O)c1ccc(CSc2nnc(-c3cccc([S+](=O)([O-])N4CCCC4)c3)n2-c2ccccc2)cc1	-	0	-	-	-	-
CCN1CCc2c(sc(NC(=S)NC(=O)c3ccccc3)c2C#N)C1	0	0	?	0	-62.4	0
O=C(Cn1cncn1)NCc1cccc2ccccc12	0	?	3.55µM	0	0	0
CCOC(=O)/C(=C\C=C1/Sc2cc(OCC)c(OCC)cc2N1CC)C(C)=O	0	0	0	0	0	0
O=C(O)c1ccc(/C=N/NC(=O)c2ccc(CN3c4cccc5cccc(c45)S3(=O)=O)cc2)cc1	?	0	0	0	-54.0	?
Cc1oc(-c2ccc(F)cc2)cc1-c1nn2c(-c3ccoc3C)nnc2s1	0	?	0	?	-74.4	?
Cn1cccc1/C=C1\SC(=Nc2cccc(O)c2)NC1=O	0	0	0	0	-55	0
CCc1ccc(NC(=O)C(C)Sc2nc(-c3ccco3)c(C#N)c(=O)[nH]2)cc1 (stereo not drawn)	0	0	0	0	-57.3	-
